Experimental findings from PubChem BioAssay AID504843 (Broad Institute, 2011) are described below.

Hit rate of the full screen: of about 1,200 compounds, about 360 (30%) were called active. No rule for the calls is given here. Only a sample is shown. Results with a measured potency or affinity are listed apart.

A short description of the test: antibacterial activity by ATP level – BacTiter-Glo luminescence, cherry-picked samples, counter-screen, dose response (AID 504843).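 Also: growth measured after 8 h incubation at 30 °C.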 The following applies: bacterial growth; series mostly up to 15 µM.
Turning to `O=C(O)c1ccc(/C=C2\SC(=Nc3ccccc3)N(c3ccccc3)C2=O)cc1`, the result was inactive.
In the case of `CCC1CCCCN1CCNC(=O)CNS(=O)(=O)c1ccc2nc(C)sc2c1` (configuration not stated) it was “inactive”; in that of `Cc1ccccc1NC(=O)NCCN1C(=O)C2C3C=CC(C3)C2C1=O` (configuration not stated), “inactive”.
Under `CCOc1ccc(NC(=O)CN2C(=O)/C(=C3\SC(=S)N(C4CCS(=O)(=O)C4)C3=O)c3ccccc32)cc1` (configuration not stated) stands “inactive”.
Consider `COc1ccc(C(=O)Nc2cnn(Cc3ccc(Cl)cc3)c2)cc1OC`, for which the outcome was inactive.
In the case of `COc1cc(C(=O)Oc2cc(C)cc(C)c2)cc(OC)c1OC` it was “inactive”; in that of `CCOC(=O)CC(NC(=O)c1cccc2c1C(=O)N(Cc1cccnc1)C2)c1ccc(OCC)c(OC)c1` (configuration not stated), “inactive”; in that of `CCc1ccc(C(C(=O)NC2CCCC2)N(CCOC)C(=O)CCC(=O)Nc2cc(C)on2)cc1` (configuration not stated), “inactive”.
Under `CCCCCCCCCCCCN1[C@@H](CC(=O)O)c2cc(C(F)(F)F)ccc2S1(=O)=O` stands “inactive”.
`Cc1c(OCC(=O)NCCCN2CCOCC2)ccc2c1oc(=O)c1ccccc12`: the molecule was classed as inactive.
In the case of `O=C(NCCCN1CCOCC1)c1cc2cc(Br)ccc2oc1=O` it was “inactive”.
In the case of `COc1cccc(C2CC(c3cccc(OC)c3)n3nc(N)nc3N2)c1` (configuration not stated), the molecule was called inactive.
In the case of `Cc1ccc(NC(=O)C(c2ccc(Cl)cc2)N2CCCCC2)cc1` (configuration not stated) it was “inactive”; in that of `CC(=O)c1ccc(NC(=S)NC(C)c2ccc(Cl)cc2Cl)cc1` (configuration not stated), “inactive”; in that of `CCc1ncc(C)nc1CC`, “inactive”.
For `CN1CCN(C(=S)c2cn(Cc3ccc(Br)cc3)c3ccccc23)CC1`, the outcome was inactive.
Under `Cc1nn(-c2ccccc2)c(Cl)c1/C=C(\CC(=O)O)c1nc2ccccc2s1` stands “inactive”; under `Cc1nn(-c2ccccc2)c(Cl)c1/C=N/NC(=O)c1ccn[nH]1`, “inactive”.
In the case of `COc1ccc(C(=O)NCC(=O)N/N=C/C(C)=C/c2ccco2)cc1OC` it was “inactive”; in that of `N/C(=N\OS(=O)(=O)c1ccccc1)c1cccnc1`, “inactive”; in that of `CC(Sc1nc2ccccc2c(=O)n1C)C(=O)NC1CCCCC1C` (configuration not stated), “inactive”.
In the case of `O=C(NCc1cccs1)c1cccnc1C(=O)O` it was “inactive”; in that of `CCOCCCNS(=O)(=O)c1ccc(Br)cc1`, “inactive”; in that of `O=C1OCCN1C(=O)[C@H]1[C@H](c2ccc(Cl)cc2)C(c2ccccc2)=NN1c1ccccc1`, “inactive”.
Take `COc1ccc(N2CCN(C(=O)C3CCCN(S(=O)(=O)c4cccc5cccnc45)C3)CC2)cc1` (configuration not stated): the call was inactive.
Take `O=C(Nc1ccc2c(c1)OCCO2)N1CCN(c2ccc(F)cc2)CC1`: the outcome was inactive.
Regarding `COc1ccc(Cn2nnnc2C(c2cc3ccc(OC)cc3[nH]c2=O)N2CCC(C)CC2)cc1` (configuration not stated), the molecule was called inactive.
Under `CCS(=O)(=O)c1ccc(NC(=O)c2ccccc2Cl)c(O)c1` stands “inactive”; under `Cc1ccc(S(=O)(=O)N(CC(=O)Nc2ccccc2-c2ccccc2)c2ccc(C)cc2C)cc1`, “inactive”; under `CCn1c(CCn2c3ccccc3c3ccccc32)n[nH]c1=S`, “inactive”.
Under `CC(=O)NC(Cc1ccc(F)c(F)c1)C(=O)NC1CCN(c2c(Cc3ccccc3)c(C)nc3ncnn23)CC1` (configuration not stated) stands “inactive”.
Under `O=C(Nc1cc(F)ccc1F)C1CCCN(c2ncnc3c2nc2n3CCCCC2)C1` (configuration not stated) stands “inactive”.
With `CCN(CC)S(=O)(=O)c1ccc(NC(=O)Cc2cccs2)cc1`, the result was inactive.
Under `Oc1ccc(/C=N/Nc2ccccc2)cc1` stands “inactive”; under `COc1ccc(-c2cc(C(F)(F)F)c3c(n2)sc2c(O)cc(=O)[nH]c23)c(OC)c1`, “inactive”.
`CC(C)c1cccc(C(C)C)c1OC(=O)[C@H]1OC(C(C)(C)C)=C[C@@H]1c1ccccc1`: the result was inactive.
In the case of `COC(=O)CN1C(=O)C(O)=C(C(C)=O)C1c1ccc([N+](=O)[O-])cc1` (configuration not stated) it was “inactive”; in that of `Cc1c(N2C(=O)c3cccc4cccc(c34)C2=O)c(=O)n(-c2ccccc2)n1C`, “inactive”.
Under `CCCc1c(O)nc(SC2CC(=O)N(c3ccc(OC)cc3)C2=O)[nH]c1=O` (configuration not stated) stands “inactive”.
In the case of `CC(C)CNC(=S)NC1CCCC1` it was “inactive”; in that of `COc1cc(SC)ccc1C(=O)Nc1cc(C)ccn1`, “inactive”.
As to `COc1cc2cc(C(c3nnnn3Cc3ccc(F)cc3)N3CCCCCC3)c(=O)[nH]c2cc1OC` (configuration not stated), the outcome was inactive.
Under `O=C(O)C1CCCCN1S(=O)(=O)c1ccc(Cl)s1` (configuration not stated) stands “inactive”; under `O=S(=O)(NC1CCCC1)c1cc(F)ccc1F`, “inactive”.
Under `Cc1cc(=O)oc2cc(OCC(=O)OCC(=O)N3CCc4ccccc43)ccc12` stands “inactive”; under `CCc1nc2nc(C)c(NS(=O)(=O)c3ccc(Cl)s3)c(=O)n2[nH]1`, “inactive”.
In the case of `Cc1ccc(=O)n(-c2ccccc2)c1` it was “inactive”; in that of `COc1ccc(Cc2nnc(NS(=O)(=O)c3ccc(Cl)cc3)s2)cc1OC`, “inactive”; in that of `COc1ccc(Cl)cc1S(=O)(=O)Nc1noc2ccccc12`, “inactive”.
In the case of `CC(C)(CO)[C@@H](O)C(=O)NCCC(=O)O`, the result was inactive.
For the molecule `COc1cc(C(=O)NCCOC(=O)c2cccc(N(C)C)c2)cc(OC)c1OC`, the molecule was classed as inactive.
For the molecule `N#Cc1c(N)nc2c(c1-c1ccncc1)CCCCC2`, the molecule was called inactive.
Regarding `Cc1ccccc1-n1c(SCC(=O)N2CCOCC2)nc(O)c(Cc2ccccc2)c1=O`, the outcome was inactive.
Under `CN(Cc1ccccc1)C(=O)N1CCOCC1` stands “inactive”.
In the case of `Cc1cc(C)n2nc(SC(C)C(=O)N3CC(C)OC(C)C3)nc2n1` (configuration not stated) it was “inactive”.
Under `COc1ccc(OC)c(NC(=O)c2cccnc2)c1` stands “inactive”.
As to `CN1CCN(c2ccc(S(=O)(=O)N3CCCCC3)cc2NC(=O)c2cccc([N+](=O)[O-])c2)CC1`, the molecule was called inactive.
Turning to `O=C(O)c1ccc(N/N=C/c2ccc(-c3ccccc3)cc2)cc1`, the molecule was classed as inactive.
In the case of `O=C(O)c1ccc(NS(=O)(=O)c2cc(C(=O)O)ccc2Br)cc1`, the outcome was inactive.
Under `Cc1ccnc(NS(=O)(=O)c2ccc(NS(=O)(=O)c3ccccc3)cc2)n1` stands “inactive”; under `Brc1ccc(NC2=Nc3ccccc3CC2)cc1`, “inactive”.
In the case of `C[C@@H]1O[C@@H](Oc2c(-c3ccc(O)c(O)c3)oc3cc(O)cc(O)c3c2=O)[C@H](O)[C@H](O)[C@H]1O`, the result was inactive.
In the case of `C[C@H](NC(=O)c1nc[nH]c1C(=O)NCc1ccc(CNC(=O)OC(C)(C)C)cc1)c1ccccc1` it was “inactive”.
In the case of `CC(C)(C)OC(=O)[C@H](Cc1ccccc1)NC(=O)c1nc[nH]c1C(=O)NC1CCN(C(=O)OC(C)(C)C)CC1` it was “inactive”; in that of `O=C(CCc1ccccc1)N1CCN(Cc2ccc(F)cc2Cl)CC1`, “inactive”.
In the case of `Cn1cc(CN2CCC(CO)(CCCc3ccccc3)CC2)c(-c2ccccc2)n1` it was “inactive”.
For `CCCn1c(N)c(C(=O)CSc2nc(C)cs2)c(=O)n(C)c1=O`, the call was inactive.
Under `O=C(Nc1ccccc1OC(F)F)c1oc2ccccc2c1COc1ccccc1` stands “inactive”.
Regarding `O=C(O)CC(NCc1ccco1)C(=O)OCCc1ccccc1` (configuration not stated), the result was inactive.
Under `CC(/C=N/NC(=O)c1nnn(-c2nonc2N)c1C(C)C)=C\c1ccccc1` stands “inactive”; under `CCn1c(SCC(=O)Nc2ccc(OC)cc2)nc2c1c(=O)n(C)c(=O)n2C`, “inactive”.
Under `CN1CCN(CCC(=O)Nc2ccc(OCc3ccccc3)cc2)CC1` stands “inactive”.
In the case of `CCOc1ccc(NC(C(=O)Nc2cccc(C(C)=O)c2)c2ccccc2)cc1` (configuration not stated), the outcome was inactive.
In the case of `CN(c1ccccc1C(=O)Nc1ccc(S(=O)(=O)N2CCOCC2)cc1)S(C)(=O)=O` it was “inactive”; in that of `CC(C)(C)NC(=O)NC(=O)CSc1ccc(S(=O)(=O)N2CCOCC2)cn1`, “inactive”; in that of `Cc1nc(SCc2nc3ccccc3[nH]2)c2oc3ccccc3c2n1`, “inactive”.
In the case of `COc1ccc([N+](=O)[O-])cc1/C=N/NC(=O)Cc1ccccc1` it was “inactive”.
In the case of `O=c1/c(=C/c2ccc(O)c([N+](=O)[O-])c2)sc2nc3ccccc3n12` it was “inactive”; in that of `CC(SCC(=O)Nc1ccc(F)cc1)c1nc2ccccc2c(=O)[nH]1` (configuration not stated), “inactive”; in that of `Cc1nc2c(=O)n(-c3cccc(C(F)(F)F)c3)nc(C)c2s1`, “inactive”.
As for `CCN1CCCC1CNCc1cccc(OC)c1OCc1ccc(F)cc1` (configuration not stated), the outcome was inactive.
In the case of `CCN1CCCC1CNC(=O)C(=O)NC(C)C` (configuration not stated) it was “inactive”.
In the case of `O=C(O)c1sccc1OCc1ccccc1` it was “inactive”; in that of `O=C(CCC1CCCCC1)NCCN1CCOCC1`, “inactive”; in that of `CCOc1ccc(Br)cc1CNCCN1CCOCC1`, “inactive”.
In the case of `COc1ccc(N=Cc2nc(-c3ccccc3)oc2OC(=O)c2ccccc2)cc1` it was “inactive”; in that of `CCNc1nc(OC)nc(Oc2ccc(=O)n(-c3ccccc3)n2)n1`, “inactive”; in that of `Clc1ccc(-c2csc(-c3cccnc3)n2)s1`, “inactive”.
Turning to `Nc1nc2ccc([N+](=O)[O-])c(N)c2s1`, the result was inactive.
Under `CCSC(=O)NC12CC3CC(CC(C3)C1)C2` stands “inactive”; under `O=C(CSc1nc2ccccc2c(=O)n1CCCN1CCOCC1)Nc1ccc2c(c1)OCO2`, “inactive”.
Turning to `O=C(O)c1ccccc1-c1nc2ccccc2c(=O)n1O`, the molecule was classed as inactive.
Regarding `CN(C(=O)COC(=O)CNC(=O)C12CC3CC(CC(C3)C1)C2)C1CCS(=O)(=O)C1` (configuration not stated), the result was inactive.
Under `N#CC1=C2SCC(O)(c3ccccc3)N2C(=O)CC1c1ccccc1F` (configuration not stated) stands “inactive”.
Under `COc1ccc(C2CC(=O)Nc3n[nH]c(-c4ccccc4)c32)cc1OC` (configuration not stated) stands “inactive”; under `COc1cc2c(cc1OC)C(c1cccc(F)c1)CC(=O)N2` (configuration not stated), “inactive”.
For the molecule `Cc1csc(N2CCCC2c2nc3cc(C(F)(F)F)ccc3n2CCOCCO)n1` (configuration not stated), the result was inactive.
Under `CN1C2CCC1CC(NS(=O)(=O)c1cc(Cl)c(Cl)cc1Cl)C2` (configuration not stated) stands “inactive”.
In the case of `CC(C)(C)c1ccc(C(=O)O)c(C(=O)c2ccc(C(=O)O)cc2)c1` it was “inactive”.
Take `CN(C)c1ccc(C(=O)n2nnc3ccccc32)cc1`: the molecule was called inactive.
For `Nc1nnc(-c2cn(-c3ccccc3)nc2-c2ccc(Cl)cc2)o1`, the molecule was classed as inactive.
Under `Cc1cccc(CNC(=O)C2CCCN(c3nn4c(=O)cc(C)nc4s3)C2)c1` (configuration not stated) stands “inactive”.
Under `COc1ccc(CNC(=O)Cn2nnc(-c3ccc(NC(=O)C4CCCCC4)cc3)n2)cc1` stands “inactive”.
In the case of `CCc1ccc(NS(=O)(=O)c2ccc3[nH]cc(C(=O)N4CCCCC4)c(=O)c3c2)cc1` it was “inactive”; in that of `C/C(=N\NC(=O)c1cccc(O)c1)c1cccc(NC(=O)c2ccc(F)cc2)c1`, “inactive”.
Regarding `CCOC(=O)CNS(=O)(=O)Cc1ccccc1`, the outcome was inactive.
In the case of `CC(=O)NCC(=O)OCC(=O)c1ccc(C)cc1` it was “inactive”.
